# Assay outcomes: PubChem, Sanford-Burnham Center for Chemical Genomics
# Hits are enriched below; roughly 4% of the tested compounds scored in any of these assays.
# HIF-2a block – inhibitors of HIF-2a. 786-0 RCC cells HIF-2a reporter, luciferase luminescence, overnight. inhibition, % at 18.8 µM. 360,000 compounds, 0.72% hits. AID 624352;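 active = inhibition of the luminescence signal of 40% or more relative to plate controls, in a single-dose primary screen at 18.75 µM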
# KKLEB cytotox – reduces viability of KKLEB cystic fibrosis airway cells. KKLEB CF airway cells viability, ATPlite luminescence, overnight; active compounds read low; cells stimulated with P. aeruginosa culture filtrate. activity change (cytotoxicity), % at 5 µM. 360,000 compounds, 0.36% hits. AID 602141;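 active = corrected activity change at or below -50% at 5 µM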
# TROY signal inh – inhibitors of TROY-dependent NF-kB signaling. Q293 LMP1-TROYcd NF-kB luciferase reporter, 4 h. inhibition, % at 10 µM. 360,000 compounds, 0.98% hits. AID 1347056;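 active = compounds whose plate-normalised and pattern-corrected inhibition of the luciferase reporter signal at the single screening dose is 50% or more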
# TWEAK Fn14 block – blocks TWEAK-Fn14 interaction in a reporter cell assay | TWEAK-stimulated Fn14 reporter cells, luciferase luminescence, 8 h | inhibition, % at 10 µM | 360,000 compounds, 2% hits | AID 1159606; in the data active = inhibition above about 50%
# Peg3 promoter – reduces Peg3 promoter-driven luciferase expression in HeLa. HeLa PEG-Prom luciferase reporter, luminescence, overnight. inhibition, % at 20 µM. 360,000 compounds, 1.7% hits;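 active = inhibition of at least 50% at 20 µM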
# CF NFkB inh – cystic fibrosis NF-kB activation inhibition; KKLEB NF-kB-GFP reporter, PAF-induced, GFP fluorescence overnight; inhibition, % at 5 µM; 360,000 compounds, 0.86% hits;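 active = at least 50% inhibition at 5 µM, scaled per plate between neutral and stimulator controls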;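 also: PAF is a Pseudomonas aeruginosa culture filtrate used as stimulus; plate controls were PAF-stimulated DMSO wells for no effect and unstimulated DMSO wells for full effect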
# Mdm2 MdmX conf – Mdm2/MdmX (human) interaction inhibition, confirmed; shares compounds with HIF-2a block; SaOS-2 split-luciferase Mdm2/MdmX complementation, luminescence; inhibition, % at 8 µM; 740 compounds, 99% hits; AID 504601;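 active = mean inhibition of the luminescence signal across two replicates at or above 26 percent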
# Target sequence (O15151 whole entry, looked up): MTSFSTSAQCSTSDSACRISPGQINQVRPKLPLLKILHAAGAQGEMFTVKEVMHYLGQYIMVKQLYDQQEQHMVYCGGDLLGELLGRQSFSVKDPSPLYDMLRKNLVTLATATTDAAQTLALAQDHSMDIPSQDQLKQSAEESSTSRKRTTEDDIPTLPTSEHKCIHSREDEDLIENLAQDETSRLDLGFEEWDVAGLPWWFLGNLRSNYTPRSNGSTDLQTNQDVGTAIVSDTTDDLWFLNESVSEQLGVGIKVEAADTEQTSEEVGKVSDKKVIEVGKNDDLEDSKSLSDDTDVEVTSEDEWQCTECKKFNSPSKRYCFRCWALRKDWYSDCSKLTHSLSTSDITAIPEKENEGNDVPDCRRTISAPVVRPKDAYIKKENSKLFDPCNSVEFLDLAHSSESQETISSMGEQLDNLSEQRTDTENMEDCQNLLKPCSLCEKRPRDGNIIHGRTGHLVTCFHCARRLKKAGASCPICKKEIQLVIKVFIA
# Target sequence (Q00987 whole entry, looked up): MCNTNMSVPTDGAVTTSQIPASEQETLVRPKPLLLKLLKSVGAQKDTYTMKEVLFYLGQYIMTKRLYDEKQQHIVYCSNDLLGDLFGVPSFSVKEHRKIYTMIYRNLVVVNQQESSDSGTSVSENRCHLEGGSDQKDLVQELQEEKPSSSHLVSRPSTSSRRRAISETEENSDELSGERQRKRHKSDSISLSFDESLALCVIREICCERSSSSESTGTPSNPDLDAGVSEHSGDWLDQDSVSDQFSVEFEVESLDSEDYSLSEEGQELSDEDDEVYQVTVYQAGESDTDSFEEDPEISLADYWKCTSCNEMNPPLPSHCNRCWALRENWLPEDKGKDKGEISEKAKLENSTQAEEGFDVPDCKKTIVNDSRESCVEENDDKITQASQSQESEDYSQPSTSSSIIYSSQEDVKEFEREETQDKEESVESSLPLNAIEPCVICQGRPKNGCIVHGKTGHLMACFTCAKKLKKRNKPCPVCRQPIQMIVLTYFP
# HIF-2a conf – HIF-2a inhibition, single concentration confirmation; 786-0 RCC cells, HIF-2a luciferase reporter luminescence, overnight; AID 651580; shares compounds with HIF-2a block; inhibition, % at 18.8 µM; 1,800 compounds, 56% hits;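 active = mean inhibition across four replicates of at least 40 percent at the single tested concentration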
# HIF-1a counter – inhibits HIF-1a reporter, a counter-screen for HIF-2a inhibitors | shares compounds with HIF-2a block | inhibition, % at 18.8 µM | MiaPaCa-2 HIF-1a luciferase reporter, desferoxamine, overnight | 1,800 compounds, 72% hits;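 active = mean inhibition of the reporter signal across four replicates at the single tested dose of 50% or more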
# * = called active by the depositor; . = no result shown.
SMILES,HIF-2a block,KKLEB cytotox,TROY signal inh,TWEAK Fn14 block,Peg3 promoter,CF NFkB inh,HIF-2a conf,HIF-1a counter,others
CC1=CC(C)(C)Nc2ccc(OC(=O)CN3C(=O)c4cccc5cccc(c45)C3=O)cc21,73.6*,5.2,5.1,51.9*,-22.8,-4.6,88.7*,72.4*,
CC1(C(=O)NS(=O)(=O)c2cccc(OC(F)F)c2)CCN1C(=O)c1ccco1 (stereo not given),8.3,16.8,-13.6,-8.2,10.6,-6.1,.,.,
COCCN(CC(=O)NC1CCCCC1)C(=O)/C=C/C(=O)c1ccc(OC)cc1O,91.7*,5.2,58.4*,74.1*,97.4*,26.3,98.7*,102.8*,
COc1ccccc1C(=O)COC(=O)c1cc(=O)[nH]c2ccccc12,-89.2,-10.6,-33.5,-19.0,-4.4,21.1,.,.,
Brc1cccc(-c2nc3c4ccccc4ccn3c2Cc2ccsc2)c1,-239.8,12.1,-48.4,-20.8,-131.4,-44.8,.,.,
CC1C/C(=C/c2ccncc2)C(=O)/C(=C/c2ccncc2)C1 (stereo not given),94.5*,-54.9*,66.2*,99.8*,104.2*,82.0*,.,.,Mdm2 MdmX conf=100.2*
Cc1ccc(-n2nnc3c(=O)oc4ccccc4c32)cc1,52.0*,0.6,-2.2,-13.8,49.5,18.1,14.5,29.5,
Cc1ccc(NC(=S)/C(C#N)=C2/Nc3ccccc3S2)cc1,67.9*,5.0,41.4,39.5,29.6,43.0,39.5,55.7*,
CCN(CC)C(=O)CSc1ncnc2c1nnn2-c1ccc(F)cc1,-0.9,4.6,-1.9,25.6,-0.7,12.8,.,.,
Cc1onc(-c2ccccc2Cl)c1C(=O)Nc1ccccc1,6.3,-2.9,5.3,23.0,11.4,4.9,.,.,
Clc1ccc(-c2cn(-c3nc4ccccc4s3)nn2)cc1,-170.5,.,-49.1,-1.7,.,.,.,.,
O=C(NCc1ccccc1Cl)c1ccc2c(c1)OCO2,-58.0,-1.4,-32.5,3.5,-37.9,7.3,.,.,
COc1nc(N/N=C/c2ccc(-c3ccccc3[N+](=O)[O-])o2)nc(N2CCOCC2)n1,-210.6,-11.3,-38.2,0.9,-69.5,19.6,.,.,
Cc1cc(CN(C)C(=O)c2cc(COc3ccc4ncccc4c3)on2)on1,-49.6,7.9,0.8,27.1,-26.8,6.8,.,.,
CC(C)[C@H](NC(=O)c1cc2cc(Cl)ccc2n1C)C(=O)N[C@@H](C(=O)O)c1ccccc1,18.6,-3.1,-0.5,17.2,25.3,-3.7,.,.,
O=[N+]([O-])c1ccc(Oc2cccc(F)c2)c2ccncc12,46.6*,-16.7,14.7,32.8,18.4,41.1,30.2,78.7*,
Cc1ccc(NC(=S)NNc2ncc(C(F)(F)F)cc2Cl)cc1,68.6*,6.5,-29.1,17.1,25.7,1.7,81.5*,41.4,
COc1ccc(Nc2ncnc3scc(-c4ccc(OC)cc4)c23)cc1,41.7*,-18.3,39.4,39.8,29.8,27.1,25.9,58.3*,
CCN(CC)CCNC(=O)C1(O)c2cc(Br)ccc2NC(=O)N1c1ccccc1 (stereo not given),11.6,-6.3,-8.6,-5.9,4.9,6.5,.,.,
CN(C)CCCN(C(=O)c1ccc(S(=O)(=O)N(C)C)cc1)c1nc2cc3c(cc2s1)OCO3,-16.0,-15.5,-2.6,-11.3,-12.0,-28.3,.,.,
COCC(C)n1c(C)cc(C(=O)COC(=O)c2cc(=O)[nH]c3ccccc23)c1C (stereo not given),43.2*,-2.6,82.6*,88.1*,52.0*,3.6,44.8*,36.3,
Cc1cc2oc(C(=O)Nc3ccc(S(=O)(=O)Nc4nccs4)cc3)cc(=O)c2cc1Cl,-3.7,2.6,7.0,-6.2,5.3,-20.3,.,.,
COc1ccc(OCC(O)CNC(C)c2ccccc2)cc1 (stereo not given),18.4,-12.9,-2.1,-0.4,-5.9,-3.7,.,.,
